This passage reports inhibition results from ChEMBL document CHEMBL1961873, “Compounds: GSK PKIS; Assays: Nanosyn kinase panel” (2012).

Test [1] has as its target Rho-associated protein kinase 1 (Homo sapiens) (UniProt Q13464). The following applies: at 1 µM.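 Further: reported values are mean percent inhibition of ROCK1.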
The target in test [2] is Rho-associated protein kinase 2 (Homo sapiens) (UniProt O75116). The following applies: at 0.1 µM.
Test [3] shares this target. To be noted: at 1 µM.
In test [4] the target is Ribosomal protein S6 kinase alpha-1 (Homo sapiens) (UniProt Q15418). To be noted: at 0.1 µM.
Test [5] has the same target. The following applies: at 1 µM.
Test [6] concerns the target Ribosomal protein S6 kinase alpha-3 (Homo sapiens) (UniProt P51812). To be noted: at 0.1 µM.
Test [7] has the same target. To be noted: at 1 µM.
The target of test [8] is Ribosomal protein S6 kinase alpha-2 (Homo sapiens) (UniProt Q15349). To be noted: at 0.1 µM.
Test [9] has the same target. To be noted: at 1 µM.
The target of test [10] is Ribosomal protein S6 kinase alpha-6 (Homo sapiens) (UniProt Q9UK32). To be noted: at 0.1 µM.
Test [11] shares this target. To be noted: at 1 µM.
The target in test [12] is T1, Serine/threonine-protein kinase Sgk1 (Homo sapiens) (UniProt O00141).
T1 sequence (whole entry): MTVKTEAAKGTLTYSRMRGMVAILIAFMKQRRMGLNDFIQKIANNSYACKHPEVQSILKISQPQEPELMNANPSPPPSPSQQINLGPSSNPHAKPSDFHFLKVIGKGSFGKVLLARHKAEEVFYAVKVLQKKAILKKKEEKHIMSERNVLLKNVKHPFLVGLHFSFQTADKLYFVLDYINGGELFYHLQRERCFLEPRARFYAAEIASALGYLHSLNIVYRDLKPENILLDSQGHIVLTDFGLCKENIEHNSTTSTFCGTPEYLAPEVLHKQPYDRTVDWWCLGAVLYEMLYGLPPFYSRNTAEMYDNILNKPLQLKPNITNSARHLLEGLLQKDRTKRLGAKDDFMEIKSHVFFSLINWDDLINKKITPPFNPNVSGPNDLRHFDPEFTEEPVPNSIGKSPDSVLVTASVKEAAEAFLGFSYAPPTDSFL
To be noted: at 0.1 µM.

Test [13] concerns the target T1, Serine/threonine-protein kinase Sgk1 (Homo sapiens). To be noted: at 1 µM.
Test [14] deals with T2, Serine/threonine-protein kinase Sgk2 (Homo sapiens) (UniProt Q9HBY8).
T2 sequence (whole entry): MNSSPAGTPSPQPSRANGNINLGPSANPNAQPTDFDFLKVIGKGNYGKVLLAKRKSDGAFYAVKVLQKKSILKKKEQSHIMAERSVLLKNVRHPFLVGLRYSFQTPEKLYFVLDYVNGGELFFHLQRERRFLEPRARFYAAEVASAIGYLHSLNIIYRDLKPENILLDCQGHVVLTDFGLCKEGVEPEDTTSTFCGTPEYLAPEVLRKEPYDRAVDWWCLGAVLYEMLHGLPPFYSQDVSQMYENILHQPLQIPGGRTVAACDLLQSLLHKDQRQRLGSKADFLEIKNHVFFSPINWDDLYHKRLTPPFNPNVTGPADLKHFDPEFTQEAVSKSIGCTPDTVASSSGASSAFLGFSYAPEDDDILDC
To be noted: at 0.1 µM.

The target in test [15] is T2, Serine/threonine-protein kinase Sgk2 (Homo sapiens). The following applies: at 1 µM.
Test [16] deals with T3, Serine/threonine-protein kinase Sgk3 (Homo sapiens) (UniProt Q96BR1).
T3 sequence (whole entry): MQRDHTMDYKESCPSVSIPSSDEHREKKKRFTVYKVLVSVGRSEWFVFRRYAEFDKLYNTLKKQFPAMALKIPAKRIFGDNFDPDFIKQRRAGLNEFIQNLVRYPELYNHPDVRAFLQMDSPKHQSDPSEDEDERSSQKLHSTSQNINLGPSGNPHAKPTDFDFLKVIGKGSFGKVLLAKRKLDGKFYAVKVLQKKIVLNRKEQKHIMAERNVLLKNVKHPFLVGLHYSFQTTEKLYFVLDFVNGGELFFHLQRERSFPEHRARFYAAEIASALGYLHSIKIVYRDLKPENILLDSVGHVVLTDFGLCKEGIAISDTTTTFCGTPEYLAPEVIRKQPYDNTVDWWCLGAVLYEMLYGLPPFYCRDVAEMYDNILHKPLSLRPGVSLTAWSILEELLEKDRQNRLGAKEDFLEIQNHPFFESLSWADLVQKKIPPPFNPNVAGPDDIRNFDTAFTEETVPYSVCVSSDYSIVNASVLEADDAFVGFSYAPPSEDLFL
To be noted: at 0.1 µM.

Test [17] deals with T3, Serine/threonine-protein kinase Sgk3 (Homo sapiens). The following applies: at 1 µM.
For test [18], the target named is 5'-AMP-activated protein kinase catalytic subunit alpha-1 (Homo sapiens) (UniProt Q13131). The following applies: at 0.1 µM.
Test [19] has the same target. The following applies: at 1 µM.
In test [20] the target is 5'-AMP-activated protein kinase catalytic subunit alpha-2 (Homo sapiens) (UniProt P54646). The following applies: at 0.1 µM.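 Further: mean inhibition measured on the AMPK complex of alpha2, beta1 and gamma1 subunits.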
Chain of 5'-AMP-activated protein kinase catalytic subunit alpha-2 (Homo sapiens) (P54646 whole entry, looked up): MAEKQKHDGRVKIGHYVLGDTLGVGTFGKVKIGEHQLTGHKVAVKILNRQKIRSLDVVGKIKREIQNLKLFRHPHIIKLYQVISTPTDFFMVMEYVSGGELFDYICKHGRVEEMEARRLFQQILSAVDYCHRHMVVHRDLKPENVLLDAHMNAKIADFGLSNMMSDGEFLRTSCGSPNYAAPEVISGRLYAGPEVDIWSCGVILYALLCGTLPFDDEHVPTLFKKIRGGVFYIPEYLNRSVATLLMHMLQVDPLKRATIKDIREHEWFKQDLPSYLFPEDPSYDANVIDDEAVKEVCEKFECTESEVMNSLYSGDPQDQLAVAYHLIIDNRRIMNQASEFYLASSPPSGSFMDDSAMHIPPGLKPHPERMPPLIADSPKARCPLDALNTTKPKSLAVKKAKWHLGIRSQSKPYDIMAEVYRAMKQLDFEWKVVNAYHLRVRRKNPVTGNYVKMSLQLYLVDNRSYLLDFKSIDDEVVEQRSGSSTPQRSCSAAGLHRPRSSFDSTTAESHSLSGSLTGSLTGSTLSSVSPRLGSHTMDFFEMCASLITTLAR

Chain of Ribosomal protein S6 kinase alpha-1 (Homo sapiens) (Q15418 whole entry): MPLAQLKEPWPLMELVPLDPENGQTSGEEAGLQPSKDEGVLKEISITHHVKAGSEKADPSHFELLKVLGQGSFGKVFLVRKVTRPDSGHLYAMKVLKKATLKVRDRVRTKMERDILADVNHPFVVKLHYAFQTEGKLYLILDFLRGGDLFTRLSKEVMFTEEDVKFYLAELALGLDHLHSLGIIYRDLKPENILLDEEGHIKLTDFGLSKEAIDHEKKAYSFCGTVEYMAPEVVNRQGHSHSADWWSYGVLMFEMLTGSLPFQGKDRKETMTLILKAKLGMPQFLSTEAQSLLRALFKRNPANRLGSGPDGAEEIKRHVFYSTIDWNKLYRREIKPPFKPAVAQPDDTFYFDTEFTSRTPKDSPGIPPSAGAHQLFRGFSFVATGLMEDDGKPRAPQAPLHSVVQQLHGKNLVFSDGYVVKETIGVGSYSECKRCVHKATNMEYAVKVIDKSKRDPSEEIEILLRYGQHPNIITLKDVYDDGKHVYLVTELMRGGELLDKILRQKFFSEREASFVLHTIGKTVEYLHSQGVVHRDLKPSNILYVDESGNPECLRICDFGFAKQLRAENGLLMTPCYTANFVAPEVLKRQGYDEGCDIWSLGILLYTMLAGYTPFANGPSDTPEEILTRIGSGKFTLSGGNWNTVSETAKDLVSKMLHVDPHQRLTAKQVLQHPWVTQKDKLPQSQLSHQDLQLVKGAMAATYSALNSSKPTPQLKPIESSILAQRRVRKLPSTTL
Chain of Ribosomal protein S6 kinase alpha-3 (Homo sapiens) (P51812 whole entry): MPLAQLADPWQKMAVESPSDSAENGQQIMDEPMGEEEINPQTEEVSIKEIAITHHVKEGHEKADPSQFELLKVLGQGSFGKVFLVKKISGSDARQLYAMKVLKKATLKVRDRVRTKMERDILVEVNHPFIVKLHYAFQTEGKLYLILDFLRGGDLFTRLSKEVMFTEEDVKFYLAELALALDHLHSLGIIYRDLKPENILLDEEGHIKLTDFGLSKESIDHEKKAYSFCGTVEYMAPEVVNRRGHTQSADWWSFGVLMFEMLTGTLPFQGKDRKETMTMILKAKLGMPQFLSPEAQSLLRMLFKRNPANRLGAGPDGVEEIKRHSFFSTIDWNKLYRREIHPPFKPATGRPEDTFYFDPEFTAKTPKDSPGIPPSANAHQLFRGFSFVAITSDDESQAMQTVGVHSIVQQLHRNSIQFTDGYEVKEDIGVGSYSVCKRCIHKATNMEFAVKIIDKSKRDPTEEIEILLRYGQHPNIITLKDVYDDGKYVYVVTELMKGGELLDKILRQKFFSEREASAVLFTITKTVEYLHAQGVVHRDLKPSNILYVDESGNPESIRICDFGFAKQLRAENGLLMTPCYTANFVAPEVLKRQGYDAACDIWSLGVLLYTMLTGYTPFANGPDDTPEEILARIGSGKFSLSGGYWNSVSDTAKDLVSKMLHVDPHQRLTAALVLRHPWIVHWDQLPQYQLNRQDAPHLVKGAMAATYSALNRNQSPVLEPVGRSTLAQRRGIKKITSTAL
Chain of Rho-associated protein kinase 2 (Homo sapiens) (O75116 whole entry, looked up): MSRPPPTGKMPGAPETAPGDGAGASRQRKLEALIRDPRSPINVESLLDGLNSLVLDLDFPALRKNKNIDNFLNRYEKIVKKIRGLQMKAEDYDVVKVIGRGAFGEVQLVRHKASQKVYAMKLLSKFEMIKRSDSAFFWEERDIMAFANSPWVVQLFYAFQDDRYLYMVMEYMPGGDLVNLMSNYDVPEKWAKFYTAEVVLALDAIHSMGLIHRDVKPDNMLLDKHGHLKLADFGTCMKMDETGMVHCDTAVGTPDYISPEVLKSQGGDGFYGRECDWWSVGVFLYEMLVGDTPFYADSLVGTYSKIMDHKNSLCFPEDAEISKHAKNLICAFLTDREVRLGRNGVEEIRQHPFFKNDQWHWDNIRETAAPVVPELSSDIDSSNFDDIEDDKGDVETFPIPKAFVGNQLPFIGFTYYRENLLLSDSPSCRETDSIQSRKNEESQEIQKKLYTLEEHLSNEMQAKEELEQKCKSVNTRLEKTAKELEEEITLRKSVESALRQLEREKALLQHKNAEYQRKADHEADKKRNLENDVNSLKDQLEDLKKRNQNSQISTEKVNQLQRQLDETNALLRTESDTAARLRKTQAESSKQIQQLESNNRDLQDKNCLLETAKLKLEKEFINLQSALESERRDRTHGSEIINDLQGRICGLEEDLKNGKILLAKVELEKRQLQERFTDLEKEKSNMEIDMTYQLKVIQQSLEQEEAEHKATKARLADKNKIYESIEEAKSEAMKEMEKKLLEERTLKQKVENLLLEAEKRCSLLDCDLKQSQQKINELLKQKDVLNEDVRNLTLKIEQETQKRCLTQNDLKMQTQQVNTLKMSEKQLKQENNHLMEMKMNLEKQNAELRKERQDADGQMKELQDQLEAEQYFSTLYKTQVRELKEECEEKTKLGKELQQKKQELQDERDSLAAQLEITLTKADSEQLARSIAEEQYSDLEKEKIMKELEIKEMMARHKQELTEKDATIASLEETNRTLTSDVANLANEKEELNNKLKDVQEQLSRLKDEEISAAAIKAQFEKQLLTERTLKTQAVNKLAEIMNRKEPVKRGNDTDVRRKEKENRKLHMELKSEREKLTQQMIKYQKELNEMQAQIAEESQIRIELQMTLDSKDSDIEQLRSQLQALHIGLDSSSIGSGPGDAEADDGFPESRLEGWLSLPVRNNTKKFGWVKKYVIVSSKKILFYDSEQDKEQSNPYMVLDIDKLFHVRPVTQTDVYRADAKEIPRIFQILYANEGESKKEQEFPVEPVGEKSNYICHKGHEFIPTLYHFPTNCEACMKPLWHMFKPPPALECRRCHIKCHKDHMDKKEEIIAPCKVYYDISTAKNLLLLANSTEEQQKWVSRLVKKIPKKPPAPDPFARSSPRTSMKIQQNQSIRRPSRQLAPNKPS
Chain of Ribosomal protein S6 kinase alpha-2 (Homo sapiens) (Q15349 whole entry): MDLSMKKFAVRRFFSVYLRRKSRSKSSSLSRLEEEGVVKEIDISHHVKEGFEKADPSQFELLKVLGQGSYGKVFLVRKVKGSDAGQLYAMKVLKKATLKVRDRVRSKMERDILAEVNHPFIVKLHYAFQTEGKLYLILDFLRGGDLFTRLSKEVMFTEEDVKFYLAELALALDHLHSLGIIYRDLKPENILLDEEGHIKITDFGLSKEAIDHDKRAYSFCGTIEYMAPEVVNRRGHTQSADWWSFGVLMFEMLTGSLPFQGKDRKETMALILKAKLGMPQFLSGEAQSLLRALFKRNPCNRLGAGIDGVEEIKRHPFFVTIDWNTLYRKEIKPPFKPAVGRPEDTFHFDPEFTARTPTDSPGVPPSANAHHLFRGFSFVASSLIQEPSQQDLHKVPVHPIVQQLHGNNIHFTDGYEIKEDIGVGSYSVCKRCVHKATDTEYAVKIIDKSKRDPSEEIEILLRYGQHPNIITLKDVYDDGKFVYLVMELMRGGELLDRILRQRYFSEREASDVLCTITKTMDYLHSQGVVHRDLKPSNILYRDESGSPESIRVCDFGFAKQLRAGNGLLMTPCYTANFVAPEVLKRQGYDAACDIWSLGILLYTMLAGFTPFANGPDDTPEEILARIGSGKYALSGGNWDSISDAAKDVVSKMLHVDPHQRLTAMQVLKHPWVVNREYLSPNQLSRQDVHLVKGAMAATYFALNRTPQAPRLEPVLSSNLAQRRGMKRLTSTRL
Chain of Ribosomal protein S6 kinase alpha-6 (Homo sapiens) (Q9UK32 whole entry): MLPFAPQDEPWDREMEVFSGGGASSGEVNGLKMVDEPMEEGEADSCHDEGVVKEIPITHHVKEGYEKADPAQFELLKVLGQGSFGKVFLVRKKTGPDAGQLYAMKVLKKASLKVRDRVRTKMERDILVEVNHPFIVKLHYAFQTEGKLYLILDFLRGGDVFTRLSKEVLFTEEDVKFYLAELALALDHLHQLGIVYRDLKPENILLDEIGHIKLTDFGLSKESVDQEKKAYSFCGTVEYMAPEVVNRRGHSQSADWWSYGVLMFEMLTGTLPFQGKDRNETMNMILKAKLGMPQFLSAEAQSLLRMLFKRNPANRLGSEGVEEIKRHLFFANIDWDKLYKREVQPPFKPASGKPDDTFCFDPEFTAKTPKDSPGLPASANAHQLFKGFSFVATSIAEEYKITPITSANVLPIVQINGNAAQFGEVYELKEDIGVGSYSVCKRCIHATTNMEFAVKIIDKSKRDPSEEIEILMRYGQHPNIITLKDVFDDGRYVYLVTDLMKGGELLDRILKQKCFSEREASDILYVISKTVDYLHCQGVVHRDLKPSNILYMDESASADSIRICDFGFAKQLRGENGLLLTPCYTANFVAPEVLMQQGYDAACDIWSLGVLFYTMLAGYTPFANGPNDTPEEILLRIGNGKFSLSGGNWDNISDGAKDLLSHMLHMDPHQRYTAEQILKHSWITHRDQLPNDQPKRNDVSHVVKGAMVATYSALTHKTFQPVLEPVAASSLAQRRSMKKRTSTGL

`NS(=O)(=O)c1ccc(NC=C2C(=O)Nc3ccc4ncsc4c32)cc1`: the inhibition in test [1] stood at 55.1%; in test [2], 27.4%; in test [3] it was 69.4%; in [4], 15.1%; in test [5], 53.4%; in test [6], 17.7%. The inhibition was 57.1% in test [7]; 34.3% in test [8]; 80.5% in test [9]; 29.3% in [10]; 77.4% in [11]; 19.7% in test [12]. The inhibition was 64% in test [13]; 8.38% in test [14]; 36.4% in test [15]; 5.73% in test [16]; 19.1% in test [17]; 38.4% in test [18]. Moreover, the inhibition came to 68.2% in test [19] and 24% in [20].
On to `Cc1ccc(O)cc1Nc1ccnc2ccc(S(C)(=O)=O)cc12`, for which the inhibition in [1] stood at 1.52%; in test [2], 4.28%; in [3], 5.46%; in [4] it was 2.4%; in test [5], 0.29%; in test [6], 0.8%. The inhibition was determined as 1.28% in test [7]; 3.52% in test [8]; 3.02% in [9]; 2.13% in test [10]; 1.9% in [11]; 3.76% in test [12]. Further, the inhibition in [13] was determined as 6.8%; in test [14], 4.31%; in [15], 4.71%; in test [16] it was 4.36%; in [17], 5.21%; in test [18] it was 2.21%. In addition, the inhibition is 5.69% in test [19] and 3.06% in test [20].
As to `CCn1c(-c2nonc2N)nc2c(C#CC(C)(C)O)nc(OCCNC)cc21`, the inhibition is 4.86% in [1]; 3.51% in [2]; 5.7% in test [3]; 0.22% in [4]; 4.86% in test [5]; 1.84% in test [6]. In addition, the inhibition in [7] turned out to be 5.57%; in test [8], 3.02%; in test [9] it was 7.49%; in [10] it was 0.98%; in test [11], 2.45%; in test [12], 1.88%. Besides, the inhibition was found to be 2.66% in test [13]; 2.29% in test [14]; 4.48% in [15]; 2.71% in [16]; 13.9% in [17]; 2.74% in test [18]. For the same compound, the figures for the inhibition in test [19] and in test [20] were 8.37% and 4.37%, respectively.
For the compound `OCc1ccc(-c2nc(-c3ccccn3)c(-c3ccc4c(c3)OCO4)[nH]2)cc1`, the inhibition was 2.25% in test [1]; 3.74% in [2]; 1.44% in test [3]; 1.38% in [4]; 0.67% in test [5]; 0.79% in test [6]. The inhibition in test [7] was 0.24%; in [8], 2.72%; in [9], 3.66%; in test [10] it was 1.53%; in [11] it was 2.9%; in test [12], 3.65%. The inhibition in test [13] came out at 0.91%; in test [14] it was 1.37%; in test [15] it was 1.29%; in test [16], 3.28%; in test [17] it was 2.86%; in test [18], 3.68%. Further, the inhibition amounted to 2.81% in test [19] and 2.09% in test [20].
Take `NS(=O)(=O)c1ccc(N/N=C2\C(=O)Nc3ccc(Cl)cc32)cc1`: the inhibition was 2.29% in test [1]; 3.76% in test [2]; 10.6% in test [3]; 1.95% in [4]; 4.81% in [5]; 1.84% in test [6]. Moreover, the inhibition in test [7] was found to be 3.95%; in test [8] it was 1.83%; in [9] it was 2.94%; in test [10], 0.98%; in test [11] it was 3.15%; in test [12] it was 3.68%. The inhibition in [13] was 7.28%; in [14], 2.41%; in test [15] it was 5.65%; in [16], 4.29%; in test [17], 3.61%; in [18] it was 6.79%. Moreover, the figures for the inhibition in test [19] and in [20] were 16.1% and 1.86%, respectively.
Consider `O=C1Nc2ccc(-c3cccnc3)cc2C1=Cc1cc(Br)c(O)c(Br)c1`, for which the inhibition in [1] worked out at 4.77%; in [2] it was 2.87%; in [3], 7.43%; in test [4], 2.15%; in test [5], 2.73%; in test [6], 0.76%. Besides, the inhibition was -1.29% in test [7]; 1.03% in test [8]; 3.66% in [9]; 1.69% in test [10]; 5.51% in test [11]; 3.01% in [12]. Further, the inhibition in test [13] came out at 3.05%; in test [14], 1.63%; in test [15] it was 6.41%; in test [16], 3.1%; in test [17], 2%; in test [18], 3.07%. Further, the inhibition in test [19] came out at 3.3%; in [20], 2.54%.
